Measurements taken from PubChem BioAssay (EPA / NIEHS).
Where “and” joins values, the source holds several entries; their conditions need not be identical. Equal values may be shown once. Inconclusive results are not listed. Where a structure was tested more than once in an assay, its records may differ in their call. Calls of active or inactive are those of the source. The calls were made as follows: active = hit-call score of the fitted dose curve at least 0.9, where 1 is the maximum; inconclusive = response in the unintended direction; inactive = score below 0.9.

biological target: Cellular tumor antigen p53 (Homo sapiens) (UniProt P04637); assay: TOX21_p53_BLA_p3_ratio: Tox21 HCT-116 p53 Agonism Beta-lactamase Assay, Ratio, Phase 3 (AID 2283596)
Sequence (P04637 whole entry, looked up, the tested form may be a part): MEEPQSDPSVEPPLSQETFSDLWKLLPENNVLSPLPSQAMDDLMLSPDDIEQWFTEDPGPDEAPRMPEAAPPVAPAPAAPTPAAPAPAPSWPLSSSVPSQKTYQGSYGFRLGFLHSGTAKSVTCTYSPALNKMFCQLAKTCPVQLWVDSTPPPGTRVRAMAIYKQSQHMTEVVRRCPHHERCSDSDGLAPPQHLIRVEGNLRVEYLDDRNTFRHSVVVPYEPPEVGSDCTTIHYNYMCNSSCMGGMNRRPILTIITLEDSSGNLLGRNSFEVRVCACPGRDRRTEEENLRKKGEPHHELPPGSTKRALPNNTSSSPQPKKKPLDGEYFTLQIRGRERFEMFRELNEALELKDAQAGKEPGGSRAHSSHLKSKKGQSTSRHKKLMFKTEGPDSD
Excerpt: TOX21_p53_BLA_p3 is a cell-based, single-readout assay that uses HCT116, a human intestinal cell line, […] in a 1536-well plate.TOX21_p53_BLA_p3_ratio is an assay readout measuring reporter gene via receptor activity and designed using inducible reporter (beta lactamase induction) detected with GAL4 b-lactamase reporter gene. The signal is derived from the ratio of cleaved (ch2) to uncleaved (ch1) reporter gene substrate used as the measure of target activity.Data from the assay component TOX21_p53_BLA_p3_ratio was analyzed into 1 assay endpoint. This assay endpoint, TOX21_p53_BLA_p3_ratio, was analyzed in the positive analysis fitting direction relative to DMSO as the negative control and baseline of activity. Using a type of inducible reporter, gain-of-signal activity can be used to understand changes in the reporter gene as they relate to the gene TP53. Furthermore, this assay endpoint can be referred to as a primary readout, because this assay has produced multiple assay endpoints where this ratio serves a reporter gene function to understand target activity. To generalize the intended target to other relatable targets, this assay endpoint is annotated to the DNA binding intended target family, where the subfamily is tumor suppressor.
Thawing Method: Place 14 mL of pre-warmed thaw medium into a 15 mL of conical tub. Remove the vial of cells to be thawed from liquid nitrogen and thaw rapidly by placing at 37C in a water bath with gentle agitation for 1-2 minutes. Decontaminate the vial by wiping with 70% ethanol before opening in a biological safety cabinet. Transfer the vial contents drop-wise into 14 mL of thaw medium in a sterile 15-mL conical tub. Centrifuge cells at 900 rpm for 4 minutes and resuspend in thaw medium. Transfer contents to the T75 tissue culture flask containing Thaw Medium and place flask in a humidified 37C/5% CO2 incubator. Switch to growth medium at first passage.Propagation Method: Aspirate medium, rinse once in DPBS, add 0.25% Trypsin/EDTA and swirl to coat the cell evenly. Add an equal volume of Growth Medium to inactivate Trypsin after 2-3 minutes incubation at 37C. Centrifuge cells at 900 rpm for 4 minutes and resuspend in growth medium. Cell should be passage or fed at least twice a week.Assay Protocol: Harvest cells from culture in growth medium and resuspend in assay medium. 2.2 Dispense 4000 cells/5 uL/well into 1536-well black/clear bottom plates using a Multidrop dispenser. After the cells were incubated at 37C for 5 hours, 23 nL of compounds dissolved in DMSO were transferred to the assay plate by a PinTool resulting in a 217-fold dilution. Incubate the plates for 16 hours at 37C, 5% CO2. Add 1 uL of 6X LiveBLAzer FRET B/G (CCF4-AM) Substrate Mixture to each well using a BioRAPTR dispenser and incubate the plates at room temperature for 2 hours. Measure fluorescence intensity at 460 and 530 nm emission and 405 nm excitation by an Envision detector. Data is expressed as the ratio of 460nm/530nm emissions. Add 4 uL of Cell-titer Glo to each well using BioRAPTR and incubate the plates at room temperature for 2 hours. Measure fluorescence intensity by a VewLux plate reader.

SMILES | outcome | AC50
NC(=O)N(O)[C@@H]1C=C[C@H](Oc2cccc(Oc3ccc(F)cc3)c2)C1 | inactive | 
CC#C[C@]1(O)CC[C@H]2[C@@H]3CCC4=CC(=O)CCC4=C3[C@@H](c3ccc(N(C)C)cc3)C[C@@]21C | inactive | 20.1 µM (active)
Oc1cccc(O)c1 | inactive | 
Cc1oc(-c2ccccc2)nc1CCOc1ccc(C[C@H](Nc2ccccc2C(=O)c2ccccc2)C(=O)O)cc1 |  | 39.9 µM (active)
CCc1nn(C2CCCCC2)c2cc(C3(C#N)CCC(C(=O)O)CC3)ccc12 (stereo not given) |  | 73.5 µM (active)
O=[N+]([O-])c1ccc(O)cc1 | inactive | 
Cc1ccc(S(=O)(=O)O)c(C)c1 | inactive | 
CCCCOCCO | inactive | 
CCCCC(CC)COC(=O)CCCCC(=O)OCC(CC)CCCC (stereo not given) | inactive | 
O=c1c(-c2ccc(O)cc2)coc2cc(O)ccc12 | inactive | 
Nc1cccc2c(N)cccc12 | inactive | 
CCCCC(CC)COC(=O)CCCCC(=O)OCc1ccccc1 (stereo not given) | inactive | 
CCCCCCCC(=O)O | inactive | 
CCCCCCC(=O)O | inactive | 
CC[C@H](c1ccc(O)cc1)[C@@H](CC)c1ccc(O)cc1 | inactive | 14.4 µM (active)
C=C(C)C(=O)OCCC(F)(F)C(F)(F)C(F)(F)C(F)(F)C(F)(F)C(F)(F)F | inactive | 
CC(=O)CC(C)(C)O | inactive | 
OCCC(F)(F)C(F)(F)C(F)(F)C(F)(F)C(F)(F)C(F)(F)C(F)(F)C(F)(F)F | inactive | 

SMILES | outcome | AC50
CCCCCCCCCCCCN1CCCC1=O |  | 67.1 µM (active)
CC(C)(C)c1cccc(C(C)(C)C)c1O | inactive | 
COc1ccc([N+](=O)[O-])cc1N | inactive | 
CCCOC(=O)c1ccc(O)cc1 | inactive | 
O=C(OCCOCCOC(=O)c1ccccc1)c1ccccc1 | inactive | 
CC[C@H](C)[C@@H](C(=O)O)n1sc2ccccc2c1=O | inactive | 
CN1CCN(c2ccccc2/C=C2\SCCN(c3ccc(Cl)c(Cl)c3)C2=O)CC1 | inactive | 
CC1=C(/C=C/C(C)=C/C=C/C(C)=C/C(=O)O)C(C)(C)CCC1 | inactive | 85.7 µM (active)
Cc1cc(C)c(O)c(C)c1 | inactive | 
CCN(CC)CCNc1ccc(CNC=O)c2sc3ccc(OC)cc3c(=O)c12 |  | 18.7 µM (active)
CCCCCCCCC(=O)O | inactive | 
CCCCCCCCCCCCCC[N+](C)(C)C | inactive | 39.8 µM (active) and 14.6 µM (active)
ClC1=C(Cl)C(Cl)(Cl)C(Cl)=C1Cl |  | 19.2 µM (active) and 2.22 µM (active)
OC1CCCCC1 | inactive | 
CC(C)(C)c1cc(C(C)(C)C)c(O)c(C(C)(C)C)c1 | inactive | 
CCC(C)(C)C1CCC(O)CC1 (stereo not given) | inactive | 
CN(C)C=O | inactive | 
CC(O)C(=O)O (stereo not given) | inactive | 
